Assay results as given in PubChem BioAssay (NCI).
This is part of a sample that, as a whole, favours compounds with a hit. Of some 79,000 tested, about 15% had one in any assay. Active and inactive are the calls of the source. Rule as the data show it: active = growth inhibition above about 70%; inactive = the rest.

Key:
[1] = NCI Yeast Anticancer Drug Screen. Data for the rad52 strain (AID 147);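 also: 0% = growth of vehicle-treated control cultures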; conditions: S. cerevisiae rad52 mutant growth inhibition, hits give high values
In short: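 Here a repair-compromised yeast strain receives each compound; its growth is then quantified and normalised to vehicle-only controls.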

[2] = NCI Yeast Anticancer Drug Screen. Data for the wt1 strain (AID 149);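 also: 0% = growth of vehicle-treated wt1 cultures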; conditions: S. cerevisiae wt1 strain (SPY 50644) growth inhibition, hits give high values
In short: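 Readout: yeast growth inhibition, normalised to vehicle controls, in the wt1 strain exposed to test compounds.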

[3] = NCI Yeast Anticancer Drug Screen. Data for the rad50EPP+ strain (AID 151);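 also: 0% = growth of vehicle-treated control cultures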; conditions: S. cerevisiae rad50 mutant strain, hits give high values
In short: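 Read-out is yeast growth inhibition relative to vehicle; cells used were the rad50EPP+ strain.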

[4] = NCI Yeast Anticancer Drug Screen. Data for the mgt1 strain (AID 153); conditions: S. cerevisiae mgt1 mutant growth inhibition, hits give high values
In short: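 Measured: inhibition of mgt1 yeast growth by compound, normalized to vehicle-treated cultures.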

[5] = NCI Yeast Anticancer Drug Screen. Data for the rad50 strain (AID 155);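 also: 0% = growth of vehicle-only cultures of the same strain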; conditions: S. cerevisiae rad50 strain growth inhibition, hits give high values
In short: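 Compounds were tested on a yeast strain with an engineered DNA damage repair alteration; the reported value is growth inhibition normalised to vehicle treatment.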

[6] = NCI Yeast Anticancer Drug Screen. Data for the mec2-1 strain (AID 157); conditions: S. cerevisiae mec2-1 strain, hits give high values
In short: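 Using mec2-1 yeast: add compound, measure growth, express inhibition versus vehicle-treated cultures.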

[7] = NCI Yeast Anticancer Drug Screen. Data for the rad14 strain (AID 159);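 also: 0% = growth of vehicle-treated control cultures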; conditions: S. cerevisiae rad14 strain growth inhibition, hits give high values
In short: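 Compound-treated yeast with a defined DNA-repair lesion; growth inhibition normalised to vehicle-treated cultures.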

[8] = NCI Yeast Anticancer Drug Screen. Data for the sgs1 mgt1 strain (AID 161);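 also: 0% = growth of cultures given vehicle only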; conditions: S. cerevisiae sgs1 mgt1 strain, hits give high values
In short: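 This yeast growth screen uses a strain with defined DNA-repair lesions; compound-treated growth is compared with vehicle-treated growth.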

[9] = NCI Yeast Anticancer Drug Screen. Data for the cln2 rad14 strain (AID 165);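 also: 0% = growth equal to vehicle treated cultures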; conditions: S. cerevisiae cln2 rad14 strain, hits give high values
In short: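 Yeast strain cln2 rad14, bearing defects in cell cycle control and DNA repair, serves as the test system; values reflect growth inhibition compared with vehicle.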

[10] = NCI Yeast Anticancer Drug Screen. Data for the wt2 strain (AID 169);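 also: 0% = growth of vehicle-treated yeast cultures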; conditions: S. cerevisiae wt2 strain growth inhibition, hits give high values
In short: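 Treated yeast vs. vehicle-treated yeast: growth inhibition determined.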

[11] = NCI Yeast Anticancer Drug Screen. Data for the mlh1 strain (AID 171);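 also: 0% = growth of vehicle-treated control cultures of the same strain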; conditions: S. cerevisiae mlh1 strain growth inhibition, hits give high values
In short: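 A yeast strain with a defined genetic lesion serves as the test organism. Cultures receive compound or vehicle, and growth is measured.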

[12] = NCI Yeast Anticancer Drug Screen. Data for the mlh1 rad18 strain (AID 175); conditions: S. cerevisiae mlh1 rad18 strain growth inhibition, hits give high values
In short: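 Steps: expose repair-defective yeast to compound; measure growth; express inhibition against vehicle-treated controls.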

[13] = NCI Yeast Anticancer Drug Screen. Data for the rad18 strain (AID 177); conditions: S. cerevisiae rad18 mutant growth inhibition, hits give high values
In short: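 Measured value is growth inhibition of a yeast strain bearing a DNA repair alteration, referenced to vehicle-treated cells.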

[14] = NCI Yeast Anticancer Drug Screen. Data for the CLN2oe strain (AID 163);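 also: 0% = growth of vehicle-only control cultures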; conditions: S. cerevisiae CLN2oe strain, hits give high values
In short: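 Whole-cell yeast growth assay. A strain engineered for altered cell-cycle control received compound, and inhibition relative to vehicle-treated cultures was recorded.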

[15] = NCI Yeast Anticancer Drug Screen. Data for the bub3 strain (AID 167); conditions: S. cerevisiae bub3 mutant strain, hits give high values
In short: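 Growth of a checkpoint-deficient yeast mutant is measured after compound exposure. Values represent inhibition relative to vehicle.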

[16] = NCI Yeast Anticancer Drug Screen. Data for the sgs1 strain (AID 173);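 also: 0% = growth of vehicle-only control cultures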; conditions: S. cerevisiae sgs1 mutant, hits give high values
In short: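 A genetically defined yeast mutant is incubated with the test compound, and its growth is compared to that of the same strain given vehicle.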

[17] = at 5.0 µM (retest, dose inferred, filed as 0.5)
[18] = at 50.0 µM (retest, dose inferred, filed as 5.0)

Measured: growth inhibition

Cc1ccc(Nc2n[nH]c(=S)s2)cc1
active: [1]; at 33.0 µM 74% | [1]; at 100.0 µM 94% | [2]; at 100.0 µM 92% | [4]; at 100.0 µM 94% | [5]; at 33.0 µM 72% | [5]; [18] 80% | [5]; at 50.0 µM 87% | [5]; at 100.0 µM 93% | [6]; at 50.0 µM 86% | [6]; at 100.0 µM 93% | [7]; at 33.0 µM 81% | [7]; at 100.0 µM 95% | [8]; [18] 91% | [9]; [18] 94% | [10]; at 100.0 µM 92% | [11]; at 100.0 µM 92% | [12]; at 50.0 µM 85.7% | [13]; at 33.0 µM 80% | [13]; at 100.0 µM 94%
inactive: [1]; at 1.2 µM -2% | [1]; at 3.7 µM 2% | [1]; at 11.0 µM 6% | [2]; at 1.2 µM -21% | [2]; at 3.7 µM -12% | [2]; at 11.0 µM -19% | [2]; at 33.0 µM 35% | [3]; at 1.2 µM -13% | [3]; at 3.7 µM -10% | [3]; at 11.0 µM -11% | [3]; at 33.0 µM 6% | [3]; at 100.0 µM 68% | [4]; at 1.2 µM -6% | [4]; at 3.7 µM -5% | [4]; at 11.0 µM -3% | [4]; at 33.0 µM 65% | [5]; at 1.2 µM 5% | [5]; at 3.7 µM -1% | [5]; [17] 44% | [5]; at 11.0 µM 0% | [6]; at 1.2 µM -13% | [6]; at 3.7 µM -29% | [6]; [17] 39% | [6]; at 11.0 µM -27% | [6]; at 33.0 µM 13% | [6]; [18] 55% | [7]; at 1.2 µM -14% | [7]; at 3.7 µM -28% | [7]; at 11.0 µM -11% | [8]; [17] 1% | [9]; [17] 60% | [10]; at 1.2 µM -12% | [10]; at 3.7 µM -6% | [10]; at 11.0 µM -17% | [10]; at 33.0 µM 47% | [11]; at 1.2 µM -10% | [11]; at 3.7 µM -34% | [11]; at 11.0 µM -23% | [11]; at 33.0 µM 29% | [12]; [17] 36% | [12]; [18] 60% | [13]; at 1.2 µM -17% | [13]; at 3.7 µM -10% | [13]; at 11.0 µM 0%

Cn1c2nc3ccccc3c-2nc2ccccc21
inactive: [1]; at 1.2 µM 25% | [2]; at 1.2 µM 6% | [2]; at 3.7 µM 29% | [3]; at 1.2 µM 52% | [4]; at 1.2 µM 4% | [4]; at 3.7 µM 29% | [5]; at 1.2 µM 27% | [6]; at 1.2 µM 10% | [6]; at 3.7 µM 41% | [6]; [17] 33% | [8]; [17] 39% | [14]; at 1.2 µM 19% | [14]; at 3.7 µM 46% | [9]; [17] 32% | [15]; at 1.2 µM -5% | [15]; at 3.7 µM 22% | [15]; [17] 16% | [10]; at 1.2 µM 7% | [10]; at 3.7 µM 33% | [11]; at 1.2 µM 9% | [11]; at 3.7 µM 46% | [16]; at 1.2 µM 8% | [16]; at 3.7 µM 42% | [12]; [17] 45% | [13]; at 1.2 µM 8% | [13]; at 3.7 µM 42%
active: [1]; at 3.7 µM 88% | [1]; at 11.0 µM 97% | [1]; at 33.0 µM 98% | [1]; at 100.0 µM 98% | [2]; at 11.0 µM 79% | [2]; at 33.0 µM 96% | [2]; at 100.0 µM 97% | [3]; at 3.7 µM 93% | [3]; at 11.0 µM 98% | [3]; at 33.0 µM 98% | [3]; at 100.0 µM 98% | [4]; at 11.0 µM 80% | [4]; at 33.0 µM 97% | [4]; at 100.0 µM 97% | [5]; at 3.7 µM 81% | [5]; [17] 75% | [5]; at 11.0 µM 95% | [5]; at 33.0 µM 97% | [5]; [18] 97% | [5]; at 50.0 µM 98.6% | [5]; at 100.0 µM 96% | [6]; at 11.0 µM 87% | [6]; at 33.0 µM 97% | [6]; [18] 98% | [6]; at 50.0 µM 96% | [6]; at 100.0 µM 98% | [8]; [18] 95% | [8]; at 50.0 µM 97.9% | [14]; at 11.0 µM 91% | [14]; at 33.0 µM 97% | [14]; at 100.0 µM 97% | [9]; [18] 96% | [9]; at 50.0 µM 96.2% | [15]; at 11.0 µM 88% | [15]; at 33.0 µM 96% | [15]; [18] 97% | [15]; at 50.0 µM 98.2% | [15]; at 100.0 µM 94% | [10]; at 11.0 µM 83% | [10]; at 33.0 µM 96% | [10]; at 100.0 µM 96% | [11]; at 11.0 µM 91% | [11]; at 33.0 µM 97% | [11]; at 100.0 µM 97% | [16]; at 11.0 µM 88% | [16]; at 33.0 µM 97% | [16]; at 100.0 µM 97% | [12]; [18] 98% | [12]; at 50.0 µM 98.1% | [13]; at 11.0 µM 90% | [13]; at 33.0 µM 97% | [13]; at 100.0 µM 93%

COc1cc(NCc2ccc3nc(N)nc(N)c3c2C)cc(OC)c1OC
active: [5]; at 100.0 µM 78% | [6]; at 33.0 µM 82%
inactive: [1]; at 1.2 µM 1% | [1]; at 3.7 µM 5% | [1]; at 11.0 µM 17% | [1]; at 33.0 µM 37% | [1]; at 100.0 µM 68% | [2]; at 1.2 µM -1% | [2]; at 3.7 µM -4% | [2]; at 11.0 µM -6% | [2]; at 33.0 µM -7% | [2]; at 100.0 µM 1% | [3]; at 1.2 µM -5% | [3]; at 3.7 µM -4% | [3]; at 11.0 µM -4% | [3]; at 33.0 µM 6% | [3]; at 100.0 µM 27% | [4]; at 1.2 µM -3% | [4]; at 3.7 µM -6% | [4]; at 11.0 µM -7% | [4]; at 33.0 µM -7% | [4]; at 100.0 µM 37% | [5]; at 1.2 µM -3% | [5]; at 3.7 µM -3% | [5]; at 11.0 µM 7% | [5]; at 33.0 µM 28% | [5]; at 50.0 µM -7.65% | [6]; at 1.2 µM -4% | [6]; at 3.7 µM 8% | [6]; at 11.0 µM 39%
